# Screens as filed in PubChem BioAssay.
# IL1B secr inh – blocks inflammasome-driven IL-1 beta release. activity change, % at 57.5 µM. THP-1 LPS/ATP IL-1B secretion, AlphaLISA, 16 h; hits give low values. AID 743279. 360,000 compounds, 4.7% hits; in the data active = activity change below about -50%; inconclusive = mostly about -30% to -49%; note: % is set by controls: 0 for no effect and ±100 for the full control effect
#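 THP-1 cells pretreated 1 hr with compounds (up to 57.5 uM final), then stimulated with LPS (250 ng/mL final) plus ATP (1.25 mM final); secreted IL-1B measured by AlphaLISA after 16 hr, decreased signal indicating inhibition.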
# PINK1 modulator – changes PINK1 expression; Potency, µM (series often up to 76.6 µM), for the others: top-dose activation (PINK1 increase), hits mostly activators; AID 624263; PINK1 immunofluorescence, high-content cytometry, 24 h; 410,000 compounds, 0.2% hits; active = well fitted activation curve with a large enough effect; inconclusive = small, poorly fitted or top-dose-only effect; cell line not stated here; note: potency is the fitted concentration of half-maximal effect; % of control where 0% means no effect; nearly all actives have a fitted effect of over 65% in size
#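 Stable cell line, 250 cells/well, 12 h attachment; compounds pinned at 5 concentrations, 24 h; CCCP control. Fixed with nuclear dye, primary antibodies 12 h at 10 degrees C, secondary plus cell stain; laser-scanning cytometer read.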
# SW480 rereplic – induces DNA re-replication in SW480 colon adenocarcinoma cells | Potency, µM (top dose mostly 46.1 µM), for the others: top-dose re-replication activation, hits mostly activators | 340,000 compounds, 1.8% hits | SW480 DNA re-replication, Hoechst DNA content imaging, 48 h; note: potency is the fitted concentration of half-maximal effect; % of control where 0% means no effect; nearly all actives have a fitted effect of over 55% in size
#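 Hoechst fluorescence of nuclei (405 nm excitation, 500-530 nm emission) measured by plate-scanning imager after 48 hr compound exposure at 37 C; re-replication scored as increased number of nuclei with elevated intensity.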
# MCF10A rerep – induces DNA re-replication in MCF 10a normal breast cells | MCF 10A DNA re-replication, Hoechst nuclear intensity, 48 h | Potency, µM (series often up to 46.1 µM), for the others: at the top dose activity, positive = re-replication, usual class: activators | 350,000 compounds, 2.9% hits | AID 624296; note: potency is the fitted concentration of half-maximal effect; % of control where 0% means no effect; nearly all actives have a fitted effect of over 50% in size
# ATXN viability – reduces viability in counter-screen for ATXN expression inhibitors; 400,000 compounds, 0.49% hits; S2 cells (HEK-293 line with an ATXN2-luciferase reporter) viability, CellTiter-Fluor protease fluorescence, 24 h; Potency, µM (doses to about 56.7 µM), usual class: cytotoxic; AID 651635; note: potency is the fitted concentration of half-maximal effect; nearly all actives have a fitted effect of over 40% in size
# ATXN2 expr inh – ATXN2 expression inhibition; HEK-293 ATXN2-luciferase reporter, luminescence, 24 h; Potency, µM (doses to about 57 µM), for the others: at the highest dose activity change, negative = inhibition, hits mostly inhibitors; 360,000 compounds, 0.72% hits; note: potency is the fitted concentration of half-maximal effect; % is set by controls: 0 for no effect and ±100 for the full control effect; nearly all actives have a fitted effect of over 55% in size
#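 ATXN2-luciferase reporter cells (luciferase flanked by upstream and downstream ATXN2 gene portions) were treated 24 h at 37 °C with compounds at up to 57 uM. SteadyGlo luminescence gave expression; GF-AFC fluorescence gave viability.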
# An asterisk follows results filed as active; i = inactive; u = inconclusive; x = no result shown; [ ] = another dose, or the depositor's remark. Compounds with a hit are over-represented: about 7.1% of the library has one in this group of screens. Unless noted, calls come from the whole dose curve; as a rule, active = well fitted curve in the direction sought with a large enough effect; inconclusive = small, poorly fitted or top-dose-only effect, or another doubt; inactive = no such curve, though single readings can be large; an effect the other way counts as inactive or inconclusive.
SMILES,IL1B secr inh,PINK1 modulator,SW480 rereplic,MCF10A rerep,ATXN viability,ATXN2 expr inh
CCC(C)NS(=O)(=O)c1ccc(NC(=O)C(Sc2ccccc2)c2ccccc2)cc1 (centres undefined),-54*,u,u,u,u,u
Cc1cc(/C=C(\C#N)C(=O)NCc2ccco2)c(C)n1-c1cccnc1,-25,0%,-2%,1%,i,42%
CCCOC(=O)c1cccc(Nc2nc(-c3cccnc3)nc3ccccc23)c1,-98*,3%,u,u,x,u
O=C(Nc1ccc(Oc2c(F)c(F)c(F)c(F)c2F)cc1)OC1CCN2Cc3ccccc3N=C12 (centres undefined),-95*,-1%,13µM*,13µM*,u,u
COc1ccc2oc(C(=O)N3CCN(C/C=C/c4ccccc4)CC3)c(C)c2c1,8,0%,3%,23µM*,i,-23%
COc1ccccc1C(=O)Nc1nc2ccccc2s1,-1,5%,-1%,17%,i,u
COc1cccc(N(CC(=O)N2CCC(C)CC2)S(=O)(=O)c2ccc(C)cc2)c1,x,1%,x,x,i,2%
CC1=C(C(=O)Nc2ccccc2)C(c2cccnc2)n2nc(SCc3ccccc3Cl)nc2N1 (centres undefined),x,2%,x,x,i,2%
O=S(=O)(Nc1cccc(-c2cn3cccnc3n2)c1)c1ccc(Cl)cc1,-70*,3%,26%,18%,i,3%
CCN(CC)S(=O)(=O)c1cc(C(=O)Nc2ccccc2[N+](=O)[O-])ccc1Cl,-89*,-2%,16µM*,u,i,2%
O=C1/C(=C\c2ccccc2)CCc2c1[nH]c1ccccc21,u,6%,3.3µM*,u,i,27%
Cc1ccc(-c2nnc(N3CCCCC3)c3ccccc23)cc1,-56*,26%,0%,4%,u,-2%
Cc1ccc(-c2[nH]ncc2/C=N/n2c(COc3ccccc3C)nc3ccccc3c2=O)cc1,-99*,-3%,u,5.8µM*,x,28µM*
C[C@@H]1CC[C@]2(C(=O)O)CC[C@]3(C)C(=CCC4[C@]56CC[C@@](O)(OC5)C(C)(C)C6CC[C@]43C)C2[C@H]1C (some centres undefined),38,23%,-39%,u,25µM*,u
O=C(c1cnn(-c2nccc(-c3ccccc3F)n2)c1C1CC1)N1CCN(CCO)CC1,x,0%,x,x,i,x
Cc1cnc(NC(=O)NCC2CCCC(CNC(=O)Nc3ncc(C)s3)C2)s1 (centres undefined),-98*,10%,16%,u,i,-8%
Cc1nc(-n2[nH]c3c(c2=O)CCCC3)[nH]c(=O)c1Cc1ccccc1,-106*,3%,9.2µM*,21µM*,18µM*,8.9µM*
COc1ccc(CN2CCC3(CCC(CNC(=O)C4CCCO4)O3)CC2)c(C)c1C (centres undefined),x,-1%,x,x,i,x
CCN(CC)c1ccc2cc(-c3nc(-c4ccc(OC)cc4)cs3)c(=O)oc2c1,82,u,1.8µM*,u,x,18%
COc1ccccc1NC(=O)COc1ccc(Br)cc1CNC1CCCC1,-86*,30%,11%,21%,u,-35%
COc1cccc2sc(Nc3nc4ccc(NC(C)=O)cc4s3)nc12,52,11%,u,3.3µM*,i,-37%
O=C(OCC(O)C(O)C(O)C(SCc1ccccc1)SCc1ccccc1)c1ccccc1 (centres undefined),-72*,2%,u,u,i,-18%
CC(C)CC(COCc1ccc(Cl)cc1)N1CCN(C(=O)c2cccc(C(F)(F)F)c2)CCC1=O (centres undefined),-24,30%,-7%,-1%,u,-34%
Cc1ccsc1/C=C(\C(=O)c1ccc(OC(C)C)cc1)c1nc2ccccc2o1,-67*,3%,8.2µM*,18%,i,u
COc1ccc2c(c1)[n+](=O)c(C(C)=O)c(C)n2[O-],6,0%,-5%,-7%,i,-18%
SMILES,IL1B secr inh,PINK1 modulator,SW480 rereplic,MCF10A rerep,ATXN viability,ATXN2 expr inh
COc1ccc(N(CC(=O)N2CCc3ccccc32)S(=O)(=O)c2c(C)nn(C)c2C)cc1,-17,0%,-4%,1%,i,8%
O=c1nc(/C=C/c2cc([N+](=O)[O-])ccc2Cl)cc(C(F)(F)F)[nH]1,-94*,-5%,7%,3.3µM*,u,u
CCOC(=O)c1c(NC(=O)CN2C(=O)NC3(CCCC3)C2=O)sc(C)c1CC,-57*,-3%,7%,10%,i,-13%
Cc1cccc(NC(=O)Cc2coc3ccc4ccccc4c23)n1,-3,11µM*,u,u,i,0%
CCCCOc1cccc(C(=O)N(Cc2sccc2C)C2CCS(=O)(=O)C2)c1 (centres undefined),x,0%,x,x,x,x
CNc1ccc(Br)cc(C(=O)/C=C/c2cccc(OC)c2OC)c1=O,-12,x,-19%,1%,x,x
CCN(CCCNC(=O)CN1N=C(c2ccc(OC)cc2)CCC1=O)c1cccc(C)c1,x,-1%,x,x,x,x
COC(=O)c1cccc(N2CCCC2=O)c1,-10,-1%,3%,0%,i,x
COc1ccccc1N1CCN(S(=O)(=O)CCNC(=O)COc2ccc(C(C)C)cc2)CC1,x,0%,x,x,x,x
CC(C)Cn1nc(NC(=O)C(C)(C)C)c2cc3ccccc3nc21,86,-1%,u,23µM*,i,-4%
COc1ccc(CNS(=O)(=O)c2ccc3c(c2)CC(C)N3C(=O)C2CC2)cc1 (centres undefined),-65*,1%,-9%,10%,i,-20%
COc1cc([N+](=O)[O-])cc(/C=N/NC(=O)Cn2cncn2)c1O,-6,-2%,-2%,16µM*,i,x
CN(C)c1ccc(/C=C/c2ccncc2)cc1,0,2%,u,u,i,37%
NS(=O)(=O)c1ccc(N/N=C/C=C/c2ccccc2[N+](=O)[O-])cc1,-54*,0%,-5%,2%,u,43%
O=C(Nc1ccc2c(c1)OCO2)C(=O)c1c[nH]c2ccccc12,-8,u,2%,16%,u,x
COc1cc(C2NC(=O)NC(C)=C2C(=O)OC(C)(C)C)ccc1OCC(N)=O (centres undefined),5,x,-20%,0%,x,x
Cc1cccc(N2CCN(S(=O)(=O)c3cc(-c4cc(C)no4)ccc3C)CC2C)c1 (centres undefined),0,3%,10µM*,3.3µM*,i,-24%
COc1cc(CN(C(=O)c2ccc(C)cc2)c2ccccn2)cc(OC)c1OC,x,5%,x,x,u,-17%
